{"source": "the supplement of paper PMC8728848", "binders": {"B1": {"name": "GS7807G-bfa-506-18-506 (Bacteroides fragilis) (protein)", "chain": "ASCDKFDEINTDPDATTKVTSSLLATGLLLDITSSSASKSFIYDELLAKQMAWGESMEDYQYNVFGRSGFGGYTTLINAQKMVESVSDDNVNAYDGLAHFIKAYKIFYMSMEMGDLPYEEALQGELGLVRPKYNTQKEVMNFILSDLETAYELFSTAKDFDGDPILGGSISKWKKATTAFQLKVLMHLSKKESDADLKVKERFARIVASGSLMESNEDNLQMKYADKANTVYPFHNTNTKHAGYAMLSTMLIDKFKATGDIRMFYYAKPAKAKLNEGVTADSWDAYIGTDPSLPFEQIEKAYATEQYSGFNARYTDYPSGEPVVRLGYAEQNFILAEAAVRGWISGDASAYYKKAIRAHMEFIASNTPDEEVYHHGHPITEEAIAAFLETPAIQLSGEKEEDIEKILTQRYLASFMQHPYDVYYDYRRTGYPVLPINPATNRNTMNDRLPMRWMYPKSESDYNLEHQNEALERQFGGVDDVNKLMWILQ"}}, "assay_in_all_cases": "glycan array binding signal (z-score within array); higher = stronger binding", "details_in_all_cases": "glycan notation: IUPAC condensed, linker removed", "key": {"[1]": {"molecular_target": "Gal(b1-4)GlcNAc(b1-3)Gal(b1-4)GlcNAc(b1-3)Gal(b1-4)GlcNAc(b1-2)[Gal(b1-4)GlcNAc(b1-3)Gal(b1-4)GlcNAc(b1-3)Gal(b1-4)GlcNAc(b1-6)]Man(a1-6)[Gal(b1-4)GlcNAc(b1-3)Gal(b1-4)GlcNAc(b1-3)Gal(b1-4)GlcNAc(b1-2)Man(a1-3)]Man(b1-4)GlcNAc(b1-4)[Fuc(a1-6)]GlcNAc", "method_in_brief": "(§1)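 Arrays were curated from the Consortium for Functional Glycomics database, 3228 in total, and kept only where the protein sequence was available. Binding is expressed as a within-array Z-score. This score was averaged across arrays of the same protein sequence at different concentrations or buffers and across linkers, and negative values can be read as non-binding.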"}, "[2]": {"molecular_target": "Gal(b1-4)GlcNAc(b1-3)Gal(b1-4)GlcNAc(b1-3)Gal(b1-4)GlcNAc(b1-3)Gal(b1-4)GlcNAc(b1-3)Gal(b1-4)GlcNAc(b1-2)[Gal(b1-4)GlcNAc(b1-3)Gal(b1-4)GlcNAc(b1-3)Gal(b1-4)GlcNAc(b1-3)Gal(b1-4)GlcNAc(b1-3)Gal(b1-4)GlcNAc(b1-6)]Man(a1-6)[Gal(b1-4)GlcNAc(b1-3)Gal(b1-4)GlcNAc(b1-3)Gal(b1-4)GlcNAc(b1-3)Gal(b1-4)GlcNAc(b1-3)Gal(b1-4)GlcNAc(b1-2)Man(a1-3)]Man(b1-4)GlcNAc(b1-4)[Fuc(a1-6)]GlcNAc", "method_in_brief": "as §1"}, "[3]": {"molecular_target": "Gal(b1-4)GlcNAc(b1-3)GalNAc", "method_in_brief": "as §1"}, "[4]": {"molecular_target": "Gal(b1-4)GlcNAc(b1-6)[Gal(b1-4)GlcNAc(b1-3)]GalNAc", "method_in_brief": "as §1"}, "Gal3S4S(b1-4)GlcNAc": {"molecular_target": "Gal3S4S(b1-4)GlcNAc", "method_in_brief": "as §1"}, "Gal4S(b1-4)GlcNAc": {"molecular_target": "Gal4S(b1-4)GlcNAc", "method_in_brief": "as §1"}, "GalNAc(a1-3)GalNAc": {"molecular_target": "GalNAc(a1-3)GalNAc", "method_in_brief": "as §1"}, "[5]": {"molecular_target": "GalNAc(b1-3)Gal(a1-4)Gal(b1-4)GlcNAc(b1-3)Gal(b1-4)Glc", "method_in_brief": "as §1"}, "GalNAc(b1-3)GalNAc": {"molecular_target": "GalNAc(b1-3)GalNAc", "method_in_brief": "as §1"}, "GalNAc(b1-3)GlcNAc": {"molecular_target": "GalNAc(b1-3)GlcNAc", "method_in_brief": "as §1"}, "GalNAc3S(b1-4)GlcNAc3S": {"molecular_target": "GalNAc3S(b1-4)GlcNAc3S", "method_in_brief": "as §1"}, "[6]": {"molecular_target": "GlcNAc(a1-6)Gal(b1-4)GlcNAc", "method_in_brief": "as §1"}, "[7]": {"molecular_target": "GlcNAc(b1-3)Gal(b1-4)GlcNAc(b1-2)[GlcNAc(b1-3)Gal(b1-4)GlcNAc(b1-6)]Man(a1-6)[GlcNAc(b1-3)Gal(b1-4)GlcNAc(b1-2)Man(a1-3)]Man(b1-4)GlcNAc(b1-4)GlcNAc", "method_in_brief": "as §1"}, "[8]": {"molecular_target": "GlcNAc(b1-3)Gal(b1-4)GlcNAc(b1-3)Gal(b1-4)GlcNAc(b1-3)Gal(b1-4)GlcNAc(b1-2)Man(a1-3)[GlcNAc(b1-3)Gal(b1-4)GlcNAc(b1-3)Gal(b1-4)GlcNAc(b1-3)Gal(b1-4)GlcNAc(b1-2)Man(a1-6)]Man(b1-4)GlcNAc(b1-4)GlcNAc", "method_in_brief": "as §1"}, "[9]": {"molecular_target": "GlcNAc(b1-3)[GlcNAc(b1-6)]GalNAc", "method_in_brief": "as §1"}, "Kdn(a2-3)Gal(b1-3)GalNAc": {"molecular_target": "Kdn(a2-3)Gal(b1-3)GalNAc", "method_in_brief": "as §1"}, "Kdn(a2-3)Gal(b1-4)Glc": {"molecular_target": "Kdn(a2-3)Gal(b1-4)Glc", "method_in_brief": "as §1"}, "[10]": {"molecular_target": "Man(a1-3)[Man(a1-6)]Man(a1-6)[Man(a1-3)]Man(b1-4)GlcNAc(b1-4)GlcNAc", "method_in_brief": "as §1"}, "[11]": {"molecular_target": "Neu5Ac(a2-3)Gal(b1-3)GalNAc(b1-3)Gal(a1-4)Gal(b1-4)Glc", "method_in_brief": "as §1"}, "[12]": {"molecular_target": "Neu5Ac(a2-3)Gal(b1-3)GlcNAc", "method_in_brief": "as §1"}, "[13]": {"molecular_target": "Neu5Ac(a2-3)Gal(b1-3)GlcNAc(b1-2)Man", "method_in_brief": "as §1"}, "[14]": {"molecular_target": "Neu5Ac(a2-3)Gal(b1-3)GlcNAc(b1-2)Man(a1-3)[GlcNAc(b1-4)][Neu5Ac(a2-3)Gal(b1-3)GlcNAc(b1-2)Man(a1-6)]Man(b1-4)GlcNAc(b1-4)GlcNAc", "method_in_brief": "as §1"}, "[15]": {"molecular_target": "Neu5Ac(a2-3)Gal(b1-4)GlcNAc(b1-2)Man(a1-3)[Neu5Ac(a2-3)Gal(b1-4)GlcNAc(b1-2)Man(a1-6)]Man(b1-4)GlcNAc(b1-4)[Fuc(a1-6)]GlcNAc", "method_in_brief": "as §1"}, "[16]": {"molecular_target": "Neu5Ac(a2-6)Gal(b1-4)GlcNAc(b1-2)Man(a1-3)[Neu5Ac(a2-6)Gal(b1-4)GlcNAc(b1-2)Man(a1-6)]Man(b1-4)GlcNAc(b1-4)[Fuc(a1-6)]GlcNAc", "method_in_brief": "as §1"}, "[17]": {"molecular_target": "Neu5Ac(a2-6)Gal(b1-4)GlcNAc(b1-2)[Neu5Ac(a2-6)Gal(b1-4)GlcNAc(b1-4)]Man(a1-3)[GlcNAc(b1-4)][Neu5Ac(a2-6)Gal(b1-4)GlcNAc(b1-4)Man(a1-6)]Man(b1-4)GlcNAc(b1-4)GlcNAc", "method_in_brief": "as §1"}, "[18]": {"molecular_target": "Neu5Ac(a2-6)Gal(b1-4)GlcNAc(b1-3)Gal(b1-4)[Fuc(a1-3)]GlcNAc(b1-3)Gal(b1-4)[Fuc(a1-3)]GlcNAc", "method_in_brief": "as §1"}, "[19]": {"molecular_target": "Neu5Ac(a2-6)Gal(b1-4)GlcNAc(b1-3)GalNAc", "method_in_brief": "as §1"}, "[20]": {"molecular_target": "Neu5Ac(a2-8)Neu5Ac(a2-3)Gal(b1-3)GalNAc(b1-4)[Neu5Ac(a2-8)Neu5Ac(a2-3)]Gal(b1-4)Glc", "method_in_brief": "as §1"}, "[21]": {"molecular_target": "Neu5Gc(a2-8)Neu5Gc(a2-3)Gal(b1-4)GlcNAc", "method_in_brief": "as §1"}}, "note": "Only a selection was taken, and the strongest signals are over-represented in it overall."}
{"binder": "B1", "values": [{"measurement": "glycan array binding signal (z-score)", "setting": "[1]", "value": 2.78}, {"measurement": "glycan array binding signal (z-score)", "setting": "[2]", "value": 4.67}, {"measurement": "glycan array binding signal (z-score)", "setting": "[3]", "value": -0.443}, {"measurement": "glycan array binding signal (z-score)", "setting": "[4]", "value": 1.86}, {"measurement": "glycan array binding signal (z-score)", "setting": "Gal3S4S(b1-4)GlcNAc", "value": -0.454}, {"measurement": "glycan array binding signal (z-score)", "setting": "Gal4S(b1-4)GlcNAc", "value": -0.273}, {"measurement": "glycan array binding signal (z-score)", "setting": "GalNAc(a1-3)GalNAc", "value": -0.209}, {"measurement": "glycan array binding signal (z-score)", "setting": "[5]", "value": -0.567}, {"measurement": "glycan array binding signal (z-score)", "setting": "GalNAc(b1-3)GalNAc", "value": -0.744}, {"measurement": "glycan array binding signal (z-score)", "setting": "GalNAc(b1-3)GlcNAc", "value": 0.616}, {"measurement": "glycan array binding signal (z-score)", "setting": "GalNAc3S(b1-4)GlcNAc3S", "value": -0.726}, {"measurement": "glycan array binding signal (z-score)", "setting": "[6]", "value": -0.271}, {"measurement": "glycan array binding signal (z-score)", "setting": "[7]", "value": 0.698}, {"measurement": "glycan array binding signal (z-score)", "setting": "[8]", "value": 0.543}, {"measurement": "glycan array binding signal (z-score)", "setting": "[9]", "value": -0.871}, {"measurement": "glycan array binding signal (z-score)", "setting": "Kdn(a2-3)Gal(b1-3)GalNAc", "value": -0.399}, {"measurement": "glycan array binding signal (z-score)", "setting": "Kdn(a2-3)Gal(b1-4)Glc", "value": -0.306}, {"measurement": "glycan array binding signal (z-score)", "setting": "[10]", "value": 3.61}, {"measurement": "glycan array binding signal (z-score)", "setting": "[11]", "value": -0.786}, {"measurement": "glycan array binding signal (z-score)", "setting": "[12]", "value": -0.636}, {"measurement": "glycan array binding signal (z-score)", "setting": "[13]", "value": 2.81}, {"measurement": "glycan array binding signal (z-score)", "setting": "[14]", "value": -0.528}, {"measurement": "glycan array binding signal (z-score)", "setting": "[15]", "value": -0.269}, {"measurement": "glycan array binding signal (z-score)", "setting": "[16]", "value": 4.41}, {"measurement": "glycan array binding signal (z-score)", "setting": "[17]", "value": -0.864}, {"measurement": "glycan array binding signal (z-score)", "setting": "[18]", "value": -0.153}, {"measurement": "glycan array binding signal (z-score)", "setting": "[19]", "value": 2.85}, {"measurement": "glycan array binding signal (z-score)", "setting": "[20]", "value": 0.197}, {"measurement": "glycan array binding signal (z-score)", "setting": "[21]", "value": -0.712}]}
